# Measurements taken from PubChem BioAssay AID2316 (Broad Institute, 2010).
# Out of some 29,000 compounds screened, fewer than 10 were called active. Not all results are given here. A number with no mark means an inactive call. The rule behind the calls is not given here.
# Assay: reversal of PD-1 mediated T-cell inhibition, primary screen, luminescence, primary human CD4 T cells, PD-L1 beads (AID 2316);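 note: 0% = median vehicle wells and 100% = positive control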
# Details: CellTiter-Glo 96 h, active compounds read high
row,Compound,activation [%]
1,O=C(Nc1cccs1)N1CCN(C(=O)C2CCCO2)CC1 (stereo not drawn),-0.0221
2,Cc1ccc(NC(=O)CSc2nnc(C)n2-c2ccc(F)cc2)cc1Cl,0.0225
3,COc1ccc(S(=O)(=O)Nc2cccc3c2O[C@@H](CN(C)C(=O)Nc2ccccc2)[C@@H](C)CN([C@@H](C)CO)C3=O)cc1,-2.12
4,C[C@@H]1CN([C@@H](C)CO)C(=O)c2cc(NS(C)(=O)=O)ccc2O[C@@H]1CN(C)C(=O)Nc1ccc(F)cc1,2.2
5,O=C1c2ccccc2S(=O)c2ccccc2S(=O)(=O)N1Cc1ccccc1 (stereo not drawn),-5.99
6,Cc1ccc(Cl)cc1NC(=O)CN(c1cccc(Cl)c1C)S(C)(=O)=O,-5.55
7,CS(=O)(=O)N(CC(=O)Nc1ccc2ccccc2c1)c1cc(Cl)c(Cl)cc1Cl,1.79
8,COc1ccc(S(=O)(=O)N(C)C[C@H]2Oc3ccc(NS(=O)(=O)c4ccc(F)cc4)cc3C(=O)N([C@H](C)CO)C[C@H]2C)cc1,1.51
9,COc1ccc(NC(=O)Nc2ccc3c(c2)C(=O)N([C@H](C)CO)C[C@@H](C)[C@H](CN(C)Cc2ccccc2)O3)cc1,-0.421
10,C[C@H]1CN([C@@H](C)CO)C(=O)c2cc(NS(C)(=O)=O)ccc2O[C@H]1CN(C)C(=O)Nc1ccc(C(F)(F)F)cc1,0.226
11,O=C(NCc1ccccn1)C1CC(c2cccc(Br)c2)=NO1 (stereo not drawn),1.86
12,C[C@H](CO)N1C[C@H](C)[C@@H](CN(C)S(C)(=O)=O)Oc2c(NC(=O)c3ccc(-c4nccs4)cc3)cccc2C1=O,0.392
13,COc1ccc(C(=O)CSc2nc3ccc(OC)cc3[nH]2)cc1,0.352
14,Cc1noc(C)c1NC(=O)Nc1ccc2c(c1)C(=O)N([C@@H](C)CO)C[C@H](C)[C@H](CN(C)CC1CCCCC1)O2,1.03
15,C[C@@H]1CN([C@H](C)CO)C(=O)Cc2cc(NS(=O)(=O)c3ccc(F)cc3)ccc2O[C@H]1CN(C)C,2.25
16,CS(=O)(=O)N(CC(=O)Nc1cc(Cl)ccc1Cl)c1ccc(Oc2ccccc2)cc1,0.0184
17,Cc1ccc(S(=O)(=O)Nc2ccc3c(c2)C(=O)N([C@H](C)CO)C[C@H](C)[C@H](CN(C)Cc2ccc(C(=O)Nc4ccccc4N)cc2)OCCCC[C@@H](C)O3)cc1,-0.831
18,O=C(Nc1ccccc1Cl)c1ccccc1S(=O)(=O)c1ccccc1[N+](=O)[O-],1.95
19,CS(=O)(=NS(=O)(=O)c1ccc(OC(F)(F)F)cc1)c1ccc(Cl)cc1 (stereo not drawn),0.43
20,O=C1OC(c2ccc(-c3ccccc3)cc2)=N/C1=C\c1ccco1,1.56
21,C/C=C/c1ccc(OCCCSc2nc(C)cc(=O)[nH]2)c(OC)c1,2.94
22,C[C@H]1CN([C@@H](C)CO)C(=O)Cc2cc(NC(=O)Nc3ccc4c(c3)OCO4)ccc2O[C@H]1CN(C)Cc1ccc(C(=O)Nc2ccccc2N)cc1,-2.39
23,C[C@@H]1CCCCO[C@@H](CN(C)C(=O)C2CCCCC2)[C@@H](C)CN([C@H](C)CO)C(=O)c2cc(NC(=O)c3ccccc3)ccc2O1,-1.83

row,Compound,activation [%]
1,N#Cc1cc2c(nc1SCC(=O)Nc1ccccc1C(F)(F)F)CCCCC2,1.79
2,Cc1noc(C)c1NC(=O)Nc1cccc2c1O[C@@H](CN(C)C(=O)Nc1ccc(C(F)(F)F)cc1)[C@@H](C)CN([C@@H](C)CO)C2=O,-0.0327
3,C[C@H](CO)N1C[C@H](C)[C@H](CN(C)S(C)(=O)=O)Oc2ccc(NC(=O)CCCN(C)C)cc2C1=O,0.789
4,C[C@H](CO)N1C[C@H](C)[C@H](CN(C)CC2CCCCC2)Oc2ccc(NC(=O)CCCCCC(=O)Nc3ccccc3N)cc2CC1=O,-0.694
5,Cc1cccc(NC(=O)CSc2nc3c(cc2C#N)CCCCC3)c1,-3.01
6,O=C(CSc1nnc(-c2ccccc2)c(-c2ccccc2)n1)Nc1ccccc1,1.51
7,C[C@H]1CN([C@@H](C)CO)C(=O)c2cc(NC(=O)Cn3cnnn3)ccc2O[C@@H]1CN(C)CC1CCCCC1,1.73
8,CCCC1CCC(c2ccc(OC(=O)c3ccco3)cc2)CC1 (stereo not drawn),-0.337
9,CC(=O)c1c(C)nn(CC(O)COc2ccc3cc(Br)ccc3c2)c1C (stereo not drawn),-6.98
10,O=C(Nc1ccc(C(=O)OCc2cccc(C(=O)c3ccccc3)c2)cc1)c1ccccc1,-0.837
11,O=C(CSc1n[nH]c(-c2ccncc2)n1)Nc1ccccc1F,2.95
12,Cc1ccc(NC(=O)CN2C(=O)/C(=C\c3ccccc3)SC2=S)cc1,1.06
13,COC(=O)C1=C(C)NC2=C(C(=O)CC(C)(C)C2)C1c1ccncc1 (stereo not drawn),-0.541
14,C[C@@H]1CN([C@@H](C)CO)C(=O)c2cccc(NS(=O)(=O)c3cccs3)c2O[C@@H]1CN(C)CC1CC1,1.15
15,C[C@@H]1CN([C@H](C)CO)C(=O)c2cccc(NC(=O)Nc3ccccc3)c2O[C@H]1CN(C)S(C)(=O)=O,0.424
16,C[C@H]1CN([C@@H](C)CO)C(=O)Cc2cc(NC(=O)Nc3cccc4ccccc34)ccc2O[C@@H]1CN(C)S(=O)(=O)c1cn(C)cn1,-0.329
17,CC(C)Cc1ccc(/C=C/C(=O)N2CCCC2)cc1,-1.3
18,C[C@H]1CN([C@@H](C)CO)C(=O)c2cccc(NC(=O)C3CC3)c2O[C@@H]1CN(C)S(=O)(=O)c1ccc(F)cc1,-0.218
19,COc1ccc(CN(C)C[C@H]2Oc3c(NS(=O)(=O)c4ccc(C)cc4)cccc3C(=O)N([C@@H](C)CO)C[C@@H]2C)cc1,-1.26
20,COc1ccc(CN(C)C[C@@H]2Oc3ccc(NS(=O)(=O)c4ccc(F)cc4)cc3C(=O)N([C@@H](C)CO)C[C@@H]2C)cc1,-1.17
21,N#Cc1c(SCC(=O)Nc2ccc(F)cc2Cl)nc2c(c1C(F)(F)F)CCCCC2,0.417
22,CC(=O)NCCc1nc2cc(NC(=O)c3ccccc3)ccc2n1C,2.35
23,C[C@@H]1CN([C@@H](C)CO)C(=O)c2cc(NC(=O)CCCN(C)C)ccc2O[C@@H]1CN(C)Cc1ccncc1,0.414

row,Compound,activation [%]
1,CCOc1ccc(NC(=O)C(C)Sc2nnc(C)n2-c2ccccc2)cc1 (stereo not drawn),-0.74
2,C[C@@H]1CCCCO[C@@H](CN(C)C(=O)NC2CCCCC2)[C@@H](C)CN([C@H](C)CO)C(=O)c2cc(NC(=O)CCC(F)(F)F)ccc2O1,-0.155
3,COc1cc(OC)cc(C(=O)N2CCN=C2c2ccccc2)c1,0.604
4,C[C@@H]1CN([C@@H](C)CO)C(=O)c2cc(NC(=O)Cc3ccccc3)ccc2O[C@H]1CN(C)Cc1ccc(Cl)c(Cl)c1,-0.482
5,Cc1ccccc1N=C(N)N=C(N)N,-0.656
6,C[C@@H]1CCCCO[C@H](CN(C)C(=O)C2CCCCC2)[C@@H](C)CN([C@H](C)CO)C(=O)c2cc(NC(=O)C3CCCCC3)ccc2O1,-3.28
7,CC(=O)c1cccc(NC(=O)CN(C)S(=O)(=O)c2ccc3ccccc3c2)c1,0.81
8,COc1ccccc1-n1c(N)cc(=O)nc1SCC(=O)Nc1ccc(Br)cc1,1.16
9,C[C@H](CO)N1C[C@H](C)[C@H](CN(C)S(=O)(=O)c2cccs2)Oc2ccc(NC(=O)Nc3ccccc3)cc2C1=O,-1.39
10,Cc1ccc(-c2noc(CSc3nnc(-c4cccs4)n3C)n2)cc1,0.512
11,Cc1ccc(C)c(OCC(=O)Nc2ccccc2C#N)c1,-3.9
12,COc1ccc(S(=O)(=O)N(C)C[C@@H]2Oc3ccc(NS(=O)(=O)c4ccc(Cl)cc4)cc3C(=O)N([C@H](C)CO)C[C@H]2C)cc1,-2.88
13,O=C(OCC1OC(Oc2ccc(O)cc2COC(=O)C2(O)C(O)CCC(O)C2O)C(O)C(O)C1O)c1ccccc1 (stereo not drawn),-1.74
14,C[C@@H]1CN([C@@H](C)CO)C(=O)c2cccc(NS(=O)(=O)c3ccc(Cl)cc3)c2O[C@@H]1CN(C)C(=O)Nc1ccccc1,-0.568
15,C[C@@H]1CN([C@H](C)CO)C(=O)Cc2cc(NC(=O)Cn3cnnn3)ccc2O[C@H]1CN(C)Cc1ccc(Cl)c(Cl)c1,1.08
16,C[C@@H]1CN([C@@H](C)CO)C(=O)c2cccc(NS(=O)(=O)c3ccc(F)cc3)c2O[C@@H]1CN(C)Cc1ccc(C(=O)O)cc1,1.83
17,C[C@H]1CN([C@@H](C)CO)C(=O)c2cc(NS(=O)(=O)c3cccs3)ccc2O[C@@H]1CN(C)C(=O)Nc1cccc2ccccc12,-0.392
18,COc1ccc(NC(=O)Nc2ccc3c(c2)CC(=O)N([C@H](C)CO)C[C@H](C)[C@H](CN(C)Cc2ccncc2)O3)cc1,0.119
19,CC(=O)Nc1ccc(Nc2c3c4c(cccc4[nH]c2=O)C(=O)c2ccccc2-3)cc1,-3.04
20,Cc1noc(C)c1S(=O)(=O)Nc1ccc2c(c1)CC(=O)N([C@@H](C)CO)C[C@H](C)[C@@H](CN(C)S(=O)(=O)c1cn(C)cn1)O2,1.24
21,C[C@H]1CN([C@@H](C)CO)C(=O)c2cccc(NS(=O)(=O)c3ccc(F)cc3)c2O[C@@H]1CN(C)C,0.422
22,Cc1ccc(S(=O)(=O)Nc2ccc3c(c2)C(=O)N([C@H](C)CO)C[C@H](C)[C@H](CN(C)S(C)(=O)=O)O3)cc1,0.318
